Screening data (PubChem)
CYP2C19 act: increases human CYP2C19 enzyme activity; recombinant CYP2C19, luciferin-H EGE luminescence; hits give high values; 0 = fully inhibited enzyme, 1 = untreated enzyme; activation factor at 5 µM; 96,000 tested, under 10 active;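 active means activation factor of at least 2 at 5 µM in the primary screen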
CYP2C19 inh: human CYP2C19 inhibition. CYP2C19 Supersomes, luciferin-H EGE luminescence, 30 min. AID 778. 21% of 96,000 active. P33261. inhibition, % at 5 µM;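 active means CYP2C19 inhibition above a set limit at 5 µM in the primary screen, cut at about 50% in these data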
Cav3 T inh: inhibitors of human Cav3.2 T-type calcium channel. O95180. Cav3.2-expressing cells, Fluo-4 calcium fluorescence FDSS; hits give low values. B-score at 10 µM. 4% of 100,000 active. AID 449739;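 active means single-dose well whose peak fluorescence ratio is a statistical outlier from its plate by either plate-standardised score or position-corrected B-score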
Target sequence (O95180 whole entry, looked up): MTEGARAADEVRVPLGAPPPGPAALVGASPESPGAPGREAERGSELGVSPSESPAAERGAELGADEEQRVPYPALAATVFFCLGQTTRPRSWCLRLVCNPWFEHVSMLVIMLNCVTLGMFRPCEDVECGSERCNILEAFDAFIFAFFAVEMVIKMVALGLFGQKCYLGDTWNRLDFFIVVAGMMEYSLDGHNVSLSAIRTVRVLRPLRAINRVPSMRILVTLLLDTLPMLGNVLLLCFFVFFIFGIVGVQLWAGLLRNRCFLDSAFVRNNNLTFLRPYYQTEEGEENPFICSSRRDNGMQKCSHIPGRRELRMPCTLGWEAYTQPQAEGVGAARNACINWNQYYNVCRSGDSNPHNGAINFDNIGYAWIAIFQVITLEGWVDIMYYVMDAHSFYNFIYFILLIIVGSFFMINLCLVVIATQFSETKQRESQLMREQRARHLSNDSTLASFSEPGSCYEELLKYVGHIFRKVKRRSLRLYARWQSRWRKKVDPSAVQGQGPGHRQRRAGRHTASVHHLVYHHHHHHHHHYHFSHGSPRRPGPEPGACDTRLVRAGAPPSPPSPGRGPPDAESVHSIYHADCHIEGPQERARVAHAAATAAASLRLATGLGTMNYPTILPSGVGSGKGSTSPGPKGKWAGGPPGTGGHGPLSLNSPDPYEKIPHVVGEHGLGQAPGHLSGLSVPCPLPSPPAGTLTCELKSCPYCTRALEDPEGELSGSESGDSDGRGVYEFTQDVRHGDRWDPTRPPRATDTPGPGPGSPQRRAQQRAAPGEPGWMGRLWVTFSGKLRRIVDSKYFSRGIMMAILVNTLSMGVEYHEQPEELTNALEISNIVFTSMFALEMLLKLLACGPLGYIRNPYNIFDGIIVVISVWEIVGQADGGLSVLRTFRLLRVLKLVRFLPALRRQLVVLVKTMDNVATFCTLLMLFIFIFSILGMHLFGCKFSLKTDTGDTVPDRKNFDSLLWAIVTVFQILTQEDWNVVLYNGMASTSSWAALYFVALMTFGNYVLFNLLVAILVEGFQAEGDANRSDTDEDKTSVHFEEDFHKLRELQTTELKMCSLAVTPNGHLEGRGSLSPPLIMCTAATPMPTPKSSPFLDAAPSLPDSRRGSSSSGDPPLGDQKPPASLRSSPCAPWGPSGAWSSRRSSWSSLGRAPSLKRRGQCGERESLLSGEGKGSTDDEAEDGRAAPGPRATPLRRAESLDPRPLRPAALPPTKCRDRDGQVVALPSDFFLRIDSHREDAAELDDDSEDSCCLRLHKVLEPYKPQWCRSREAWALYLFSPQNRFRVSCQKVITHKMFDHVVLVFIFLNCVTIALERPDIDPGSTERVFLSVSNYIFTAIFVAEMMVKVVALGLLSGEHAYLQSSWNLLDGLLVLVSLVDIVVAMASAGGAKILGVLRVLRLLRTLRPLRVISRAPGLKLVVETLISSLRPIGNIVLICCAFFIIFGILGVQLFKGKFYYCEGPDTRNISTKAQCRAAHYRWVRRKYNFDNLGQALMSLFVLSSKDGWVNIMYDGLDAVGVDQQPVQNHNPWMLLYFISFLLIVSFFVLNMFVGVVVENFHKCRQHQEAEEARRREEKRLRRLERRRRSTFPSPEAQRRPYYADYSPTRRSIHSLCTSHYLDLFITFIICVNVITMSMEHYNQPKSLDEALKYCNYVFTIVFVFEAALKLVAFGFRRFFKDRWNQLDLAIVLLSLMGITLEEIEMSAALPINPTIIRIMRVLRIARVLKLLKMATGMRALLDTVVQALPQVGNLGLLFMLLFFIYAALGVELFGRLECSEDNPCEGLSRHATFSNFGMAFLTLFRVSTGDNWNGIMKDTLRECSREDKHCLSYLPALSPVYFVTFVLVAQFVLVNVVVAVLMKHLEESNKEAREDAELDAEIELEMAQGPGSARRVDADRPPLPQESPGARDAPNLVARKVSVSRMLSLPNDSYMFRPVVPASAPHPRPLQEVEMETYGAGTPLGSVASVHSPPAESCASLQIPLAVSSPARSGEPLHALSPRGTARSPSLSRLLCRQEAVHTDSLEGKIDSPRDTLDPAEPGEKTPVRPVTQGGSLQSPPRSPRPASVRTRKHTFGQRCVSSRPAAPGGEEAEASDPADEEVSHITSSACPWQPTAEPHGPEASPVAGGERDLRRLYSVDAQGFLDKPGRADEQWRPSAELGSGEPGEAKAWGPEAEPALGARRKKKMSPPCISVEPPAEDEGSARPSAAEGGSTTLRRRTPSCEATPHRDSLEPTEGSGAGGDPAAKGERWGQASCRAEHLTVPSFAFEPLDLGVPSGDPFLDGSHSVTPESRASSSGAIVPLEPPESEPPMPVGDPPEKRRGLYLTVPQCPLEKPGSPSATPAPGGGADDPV
CYP2C9 inh: inhibitors of human CYP2C9 | P11712 | CYP2C9 Supersomes, luciferin-H conversion, luminescence | inhibition, % at 5 µM | 20% of 96,000 active | AID 777;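 active means blocking of liver enzyme CYP2C9 beyond about 50% at 5 µM, limit read from the data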
CYP2C9 act: activators of human CYP2C9. P11712. recombinant CYP2C9, luciferin-H conversion, luminescence; hits give high values; factor 1 = untreated enzyme, 0 = blocked. activation factor at 5 µM. 1.4% of 96,000 active. AID 1024;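 active means activation factor of 2 or more for CYP2C9 at a 5 µM dose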
Large screens that a line does not name were inactive. An excerpt weighted towards active compounds, which were near 27% of everything screened.

Cc1ccc(S(=O)(=O)/C(C#N)=C/c2c(N3CCC(C(N)=O)CC3)nc3ccccn3c2=O)cc1	CYP2C9 inh 92
CCSc1nnc(NC(=O)CSc2nccn2-c2cccc(C)c2C)s1	Cav3 T inh -7.08, CYP2C9 inh 69.9
O=S(=O)(c1cnc[nH]1)N1CCN(c2ccc(Cl)cc2)CC1	CYP2C19 inh 96.3, CYP2C9 inh 80.6
COc1ccc(S(=O)(=O)NC(C)C(=O)Nc2cccc(C(C)=O)c2)cc1 (stereo not drawn)	CYP2C9 inh 64.1
O=C(CN1CCCCC1)Nc1cccc(Oc2ccccc2)c1	CYP2C19 inh 77, CYP2C9 inh 90
Cc1nc2nc[nH]n2c(=O)c1CCC(C)C	none
CCn1c(SCC(=O)N2c3ccccc3Sc3ccccc32)nnc1-c1ccco1	CYP2C19 inh 89, CYP2C9 inh 83
Cc1ccc2cc(/C=C3\N=C(c4ccccc4)OC3=O)c(N3CCOCC3)nc2c1	Cav3 T inh -6.6
Cc1cc(C(=O)Nc2c(F)cc(F)cc2Br)no1	none
CCN1C(=O)c2cccc3c(S(=O)(=O)Nc4nc(C)cs4)ccc1c23	CYP2C9 inh 93
O=C(/C=C/c1ccc([N+](=O)[O-])cc1)NCC1CCCO1 (stereo not drawn)	none
Cc1cccc(N2CCN(C(=O)C3CCN(S(=O)(=O)c4cccnc4)CC3)CC2)c1C	none
COc1ccc2cc(S(=O)(=O)N3CCOCC3)ccc2c1	CYP2C19 inh 79
CC(C)(C)c1ccc(-c2noc(CCC(=O)NCC3CCCO3)n2)cc1 (stereo not drawn)	CYP2C19 inh 64.7
Nc1cc(N)nc(SCC(=O)N2CCc3ccccc32)n1	CYP2C9 act 2.5
CC1CCCCC1n1c(=S)[nH]c2ccccc2c1=O (stereo not drawn)	CYP2C19 inh 72
CCOC(=O)Cc1csc(NC(=O)CN(C)S(=O)(=O)c2cccc3cccnc23)n1	CYP2C19 inh 90, CYP2C9 inh 92
CCCN1Cc2cccc(C(=O)Nc3ccc(C)cc3)c2C1=O	none
O=S(=O)(/N=C(\Nc1ccc(F)cc1)C(F)(F)F)c1ccccc1	CYP2C9 inh 55.9
COc1ccc(C(=O)/C=C/c2ccc(OC)c(COc3ccc(F)cc3)c2)cc1	CYP2C9 inh 52
CCCCN(Cc1ccccc1)C(=O)C1CCN(S(=O)(=O)c2c(C)noc2C)CC1	none
CSc1cc(-c2ccccc2)n(Cc2ccc(Cl)cc2Cl)c(=O)c1C#N	CYP2C9 inh 51
Cc1ccc(S(=O)(=O)Nc2ccccc2F)cc1C(=O)NCCCN1CCCC1=O	none
CCOc1ccc2nc(SCC(=O)NCc3ccc4c(c3)OCO4)[nH]c2c1	CYP2C9 inh 67.6
Cc1cc(=O)[nH]c(SCC(=O)Nc2ccc(Cl)cn2)n1	none (no result: Cav3 T inh)
O=C(Cc1csc(N2CCOCC2)n1)N/N=C/c1ccc(F)cc1	none
CC(=O)Nc1sc2c(c1C(c1ccc(Cl)cc1)N1CCOCC1)CCCC2 (stereo not drawn)	none (no result: Cav3 T inh)
COc1ccc(-c2cc(C3CCN(c4cc(Cl)nc(N)n4)CC3)[nH]n2)cc1	CYP2C19 inh 58.8
Cc1onc(-c2ccccc2Cl)c1C(=O)OCN1C(=O)c2ccccc2C1=O	CYP2C19 inh 56
Cc1ccc(-c2noc(C3CCN(S(=O)(=O)c4ccc5c(c4)OCCO5)CC3)n2)o1	none
CCC1S/C(=C(\C#N)C(=O)NCc2ccco2)N(c2ccc(Br)cc2)C1=O (stereo not drawn)	Cav3 T inh -5.43, CYP2C9 inh 51.3
COc1ccc(C(=O)OCC(=O)NCc2ccco2)cc1OC	none
COc1ccc(OC)c(CCNC(=O)C2CCN(c3nnc(-n4cccc4)s3)CC2)c1	CYP2C19 inh 92.7, CYP2C9 inh 65.4
CCOc1ccccc1NC=C1C(=O)OC(C)(C)OC1=O	CYP2C9 act 2
CC(C)Cc1nnc(NS(=O)(=O)c2ccc(Cl)cc2)s1	CYP2C9 inh 70
COC(=O)c1ccccc1NC(=S)NC(=O)COc1ccccc1	none
O=C(c1cccc(Cl)c1)N1CCN(C(=O)c2ccco2)CC1	none
Nc1nncn1C(=O)CCCOc1ccc(Cl)cc1Cl	CYP2C19 inh 64.6
C=C(C)Cn1c(SCC(=O)O)nnc1-c1ccc(OC)cc1	none
CCN(CC)c1nc(N)c2c(N)nc3c(c2c1C#N)CC(c1ccccc1)O3 (stereo not drawn)	CYP2C19 inh 56.2, CYP2C9 inh 82.3
Cc1cccc(OCc2nc(C#N)c(NCCN(C)C)o2)c1	none (no result: Cav3 T inh)
COc1ccc(NS(=O)(=O)c2ccc(NC(=O)C3CCCO3)cc2)cc1 (stereo not drawn)	CYP2C19 inh 69, CYP2C9 inh 65
C/C(=N\NS(=O)(=O)c1ccc(Cl)c([N+](=O)[O-])c1)c1cc2ccccc2o1	CYP2C19 inh 96.8, CYP2C9 inh 99.8
Cc1cc2nnc(SCCCCN3C(=O)c4ccccc4C3=O)n2c2ccccc12	CYP2C9 act 2.9
O=C(CCS(=O)(=O)c1ccc(Br)cc1)NC1CCCC1	none
O=C(NC1CCCCCCC1)C1CCCN(S(=O)(=O)c2cnc[nH]2)C1 (stereo not drawn)	CYP2C19 inh 87, CYP2C9 inh 55
CC(=O)Nc1nc(C)c(Oc2ccc(Cl)cc2Cl)c(=O)[nH]1	none
CCC(=O)Nc1nc(CC(=O)Nc2ccccc2OC)cs1	none (no result: CYP2C19 act, CYP2C19 inh, CYP2C9 inh, CYP2C9 act)
CC(C)(C)n1nnnc1C(c1cccs1)N(Cc1cccnc1)Cc1ccccc1Cl (stereo not drawn)	CYP2C19 inh 95.9, CYP2C9 inh 92.1
CCOC(=O)c1sc(NC(=O)CSc2nc(C)cc(-c3ccccc3)n2)c(C#N)c1C	none
CNC(=O)c1ccc(OCc2ccccc2)c(OC)c1	none
O=C(CN(CCc1ccccc1)C(=O)CN1C(=O)COc2ccccc21)NCc1ccco1	none
O=C(CSc1ncn[nH]1)c1ccc2c(c1)OCO2	none
CCOCCN1CCN(c2c3c(nc4cc(-c5ccc(F)cc5)nn24)CCC3)CC1	CYP2C9 inh 50
COc1cccc2c(C)nc(Nc3nc(CSc4nnc(C)s4)cc(=O)[nH]3)nc12	none
Cc1onc(-c2ccccc2Cl)c1C(=O)Nc1cccc2cccnc12	CYP2C19 inh 76
CC(Oc1c(Cl)cccc1Cl)C1=NCCN1 (stereo not drawn)	none (no result: CYP2C19 act, CYP2C19 inh, CYP2C9 inh, CYP2C9 act)
O=C(Nc1ccc2c(c1)OCO2)Nc1ccc(Br)cn1	none
O=C(CN1C(=O)CC(c2ccco2)Sc2ccccc21)NCc1ccc2c(c1)OCO2 (stereo not drawn)	CYP2C19 inh 94, CYP2C9 inh 86 (no result: Cav3 T inh)
COc1ccccc1-n1nnnc1SCc1cc2c(cc1Br)OCO2	CYP2C9 inh 55
